Hits are enriched below; roughly 3.4% of the tested compounds scored in any of these assays.
MITF inh – inhibitors of human MITF; inhibition, % at 2.6 µM; AlphaScreen MITF homodimerization, bead proximity signal; hit rate 0.91% among 650,000; in the data active means inhibition above about 50%
GPR151 ag – human GPR151 activation. Q8TDV0. PathHunter beta-arrestin GPR151 cells, luminescence. activation, % at 11.2 µM. hit rate 1% among 650,000; in the data active means activation above about 4.9%
Target sequence (Q8TDV0 whole entry, looked up): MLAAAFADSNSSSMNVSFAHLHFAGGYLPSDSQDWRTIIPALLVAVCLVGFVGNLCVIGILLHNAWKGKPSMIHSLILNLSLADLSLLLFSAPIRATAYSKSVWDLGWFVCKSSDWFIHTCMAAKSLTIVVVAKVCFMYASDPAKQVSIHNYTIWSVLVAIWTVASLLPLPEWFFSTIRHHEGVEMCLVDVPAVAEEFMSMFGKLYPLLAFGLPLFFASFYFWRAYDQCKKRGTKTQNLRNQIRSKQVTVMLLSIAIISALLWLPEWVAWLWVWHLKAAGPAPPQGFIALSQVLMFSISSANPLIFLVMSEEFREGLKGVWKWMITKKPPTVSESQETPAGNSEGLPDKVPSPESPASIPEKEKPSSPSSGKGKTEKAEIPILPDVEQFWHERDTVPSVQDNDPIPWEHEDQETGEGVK
FBW7 act – human FBW7 E3 ligase activation, primary screen. Q969H0. AlphaScreen FBW7–phospho-cyclin E peptide binding, activator screen. normalized activity (activation), % at 26.1 µM. hit rate 0.13% among 650,000. AID 1259310; in the data active means normalized activity above about 1.9%;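 further: purified mutant Fbw7 with reduced substrate affinity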
TEAD-YAP inh – TEAD-YAP interaction inhibition; HEK-TIYL cells, TEAD-Gal4/YAP UAS-luciferase luminescence; inhibition, % at 9.12 µM; hit rate 1.4% among 640,000; AID 1259422; in the data active means inhibition above about 32%
Of the large screens only hits and unclear results are named; the others gave an inactive call.

O=C(Nc1ccc2ncsc2c1)c1ccc2c(c1)OCCO2	TEAD-YAP inh 85.6
Cc1cc(Nc2ccc(N3CCOCC3)cc2)nc(Nc2ccc(N3CCOCC3)cc2)n1	none
Oc1cccc2ccc(/C=C/c3ccc4c(c3)OCCO4)nc12	TEAD-YAP inh 92.0
O=C(O)Cc1ccc(Nc2nccc(-c3ccccc3)n2)cc1	TEAD-YAP inh 52.6
O=C(COc1ccc(Br)cc1Cl)Nc1ccccc1	TEAD-YAP inh 54
CCCN(CCC)C1=CC(=[N+]2CCCC2)CC(C)(C)C1	TEAD-YAP inh 69
O=C(NCCCO)c1ccc2nc(-c3ccco3)c(-c3ccco3)nc2c1	MITF inh 82.7
N#Cc1c(Cl)nc(Nc2ccccc2)c(Cl)c1Cl	TEAD-YAP inh 33
FC(F)(F)c1ccc(Cn2cnc3c(NCc4nc5ccccc5[nH]4)nc(Nc4ccc(C(F)(F)F)cc4)nc32)cc1	none
COc1cc(-c2cnc3ccc(NCC4CC4)nn23)ccc1O	none
N#CC1=C(N)OC2=C(CCC/C2=C/c2ccoc2)C1c1ccoc1 (stereo not given)	MITF inh 58
COc1ccc(Nc2nccc(-c3cncc(N4CCOCC4)c3)n2)cc1OC	TEAD-YAP inh 46.5
CCOc1cc(S(=O)(=O)NC2CC(C)(C)NC(C)(C)C2)c(C)cc1C	none
COc1ccc(NC(=O)CCN2C(=O)c3cccc([N+](=O)[O-])c3C2=O)c(OC)c1	none
C/C(CC(=O)Nc1ccccn1)=N\NC(=O)c1ccc(C(C)(C)C)cc1	none
Cc1nc2ccccc2nc1N/N=C/c1ccc(O)c(C)c1O	none
O=C(Nc1ccc([N+](=O)[O-])cc1Cl)c1cc2ncc(Br)cn2n1	none
COC(=O)CN1C(c2ccccc2Br)=Nc2ccc(Br)cc2C1c1ccccc1 (stereo not given)	none
Cc1noc(C)c1-c1nc(Nc2ccc(N3CCOCC3)cc2)c2ncn(Cc3ccc(C(F)(F)F)cc3)c2n1	TEAD-YAP inh 32
CCOc1ccc(N/C=C/C(=O)c2cccs2)cc1	TEAD-YAP inh 37
O=C(Nc1cccc(OC(=O)c2ccc(F)c(S(=O)(=O)N3CCOCC3)c2)c1)c1ccccc1	TEAD-YAP inh 32
CC(C)n1c(NCCN2CCOCC2)nc2c(NC3CCN(Cc4ccccc4)CC3)ncnc21	none
COc1cc(NC(=O)c2ccccc2F)c(C(=O)O)cc1OC	none
Cc1c(NC(=O)/C(=C\c2ccccc2)NC(=O)c2ccccc2)c(=O)n(-c2ccccc2)n1C	FBW7 act 1.9
CCCNc1nc(-c2ccc(OC)nc2)nc2c1ncn2-c1ccsc1	TEAD-YAP inh 50.8
COc1cccc(C2=NN3C(C2)c2cccc(OC)c2OC3c2cc(OC)c(OC)c(OC)c2)c1 (stereo not given)	TEAD-YAP inh 32.3
COc1cc(C)c2c(c1)oc(=O)c1ccccc12	FBW7 act 2.2
CCOC(=O)N1CCc2c(sc(NC(=O)c3ccccc3[N+](=O)[O-])c2C#N)C1	TEAD-YAP inh 53
COc1cccc(C(=O)/C=C/Nc2ccccc2OC)c1	TEAD-YAP inh 64.0
CCOC(=O)c1c(NC(=O)CSc2nnc(CNC(=O)COc3ccccc3)n2Cc2ccccc2)sc2c1CCCC2	none
Cc1cc(N2C(=O)CSC2c2cccc(Cl)c2Cl)ccc1Br (stereo not given)	none
CCCCNC(=O)CSc1nnc(-c2cccnc2)n1-c1ccccc1OC	none
Cc1cc(NC(=O)C(CC(C)C)NS(=O)(=O)c2ccc3nc(C)sc3c2)n[nH]1 (stereo not given)	none
CC(=O)Oc1cccc2ccc(/C=C/c3ccc4c(c3)OCO4)nc12	TEAD-YAP inh 78.3
O=C(Nc1ccc(-c2nc3ccccc3o2)cc1)C1CCN(C(=O)C2CCCC2)CC1	MITF inh 52
O=C(c1ccc(CSc2nc3ccccc3[nH]2)cc1)N1N=CCC1(O)C(F)(F)F (stereo not given)	none
Cc1cccc(Cn2c(NCc3ccco3)nc3c2c(=O)n(C)c(=O)n3C)c1	TEAD-YAP inh 45.8
Cc1ccc(-c2c(NC(C)c3ccccc3)c(=O)c2=O)cc1 (stereo not given)	TEAD-YAP inh 45
Nc1nc(NC2CCN(Cc3ccccc3)CC2)cc(-c2ccc(N3CCOCC3)nc2)n1	none
CC(C(=O)O)N1C(=O)NC2NC(=O)NC21 (stereo not given)	none
COc1cc(/C=C2/N=C(c3ccc(Cl)cc3)OC2=O)cc(Br)c1OC(C)=O	none
Cc1cc(Nc2ccc(N3CCOCC3)cc2)nc(Nc2ccc3ncccc3c2)n1	TEAD-YAP inh 57
O=C1ON=C(c2ccc([N+](=O)[O-])cc2)/C1=C\c1ccc(O)cc1	none
C=CCSc1nc(C)c2cc(C)c(C)cc2n1	none
Cc1ccc2oc(=O)c3cnn(CC(=O)N(C)c4ccccc4)c3c2c1	none
O=S(=O)(c1ccc2c(c1)OCCO2)N1CCCC(N2CCOCC2)C1 (stereo not given)	none
COc1cccc(-c2nc3ccccc3c(=O)n2NC(=O)/C=C/c2ccc(C)cc2)c1	none
O=C(Nc1ccc2c(c1)OCO2)c1ccnc(Nc2ccc(-n3ccnc3)cc2)c1	none
COc1cc(CN2CCN(c3ccc([N+](=O)[O-])cc3)CC2)cc([N+](=O)[O-])c1O	none
C(=N\n1cnnc1)/c1cccc(OCc2cccc3ccccc23)c1	TEAD-YAP inh 50
COc1ccc(/C=c2/sc3nc4ccccc4n3c2=O)c(OC)c1	none
CC(C)n1cnc2c(NC3CC3)nc(Nc3nccc4ccccc34)nc21	none
CCCOc1ccc(Br)cc1C1=CSC2=NCCN12	none
CCC(C)Nc1ncnc2c1cnn2-c1ccc(Cl)cc1 (stereo not given)	TEAD-YAP inh 37
Cc1onc(-c2ccccc2Cl)c1C(=O)Nc1ccccc1C(C)C	none
COC(=O)C1=NN(C(=O)Cc2ccccc2)C(O)(C(C)(C)C)C1 (stereo not given)	FBW7 act 2.0
Cc1cc(C)nc(SCC(=O)N/N=C\c2ccccn2)n1	none
COc1ccc2cc3c(N)nn(C(=O)Cc4c[nH]c5ccccc45)c3nc2c1	TEAD-YAP inh 75
C=Cn1c(-c2cccc(Br)c2)n[nH]c1=S	none
Cc1c(/C=N/NC(=O)CCc2ccc(S(=O)(=O)N3CCOCC3)cc2)cc(C#N)n1C	none
COc1cc2c(cc1NC(=O)c1ccc(=O)[nH]c1)oc1ccccc12	none
CCOC(=O)C1=C(C)N=c2s/c(=C\c3cc(Br)c(O)c(OC)c3)c(=O)n2C1c1cccs1 (stereo not given)	none
COc1ccccc1-c1c(C(F)(F)F)oc2cc(OC(=O)N3CCOCC3)ccc2c1=O	TEAD-YAP inh 52.2
Cc1cnc(Nc2ccncc2)nc1Nc1ccccc1	TEAD-YAP inh 49
COc1ccccc1/C=N/NC(=S)Nc1ccccc1OC	TEAD-YAP inh 46
Cc1ccc(C)c(NC(=O)c2cccc(C(=O)Nc3cc(C)ccc3C)c2)c1	none
COc1ccc(N2CCN(CC(=O)N3c4ccccc4CC3C)CC2)cc1 (stereo not given)	MITF inh 65
C=CCSc1nc2c(c(=O)n1C1CCOC(C)(C)C1)C1(CCCC1)Cc1ccccc1-2 (stereo not given)	none
CCOC(=O)c1ccc(NC(=O)c2ccc(Br)c(S(=O)(=O)N3CCCCC3)c2)cc1	TEAD-YAP inh 49
COC1C(O)CC(OC2CC(Oc3cc4cc5c(c(O)c4c(O)c3C)C(=O)[C@@H](OC3CC(OC4CC(OC6CC(C)(O)C(C)C(C)O6)C(O)C(C)O4)C(O)C(C)O3)[C@H]([C@H](OC)C(=O)[C@@H](O)[C@@H](C)O)C5)OC(C)C2OC(C)=O)OC1C (stereo not given in full)	TEAD-YAP inh 96
CCOC(=O)C1=C2SCC(=O)N2C(N)=C(C(=O)OC(C)C)C1	none
O=C(Nc1nccs1)c1cn(-c2ccccc2)nc1-c1cccnc1	TEAD-YAP inh 38
c1ccc(-c2cnc(N3CCC4(CC3)OCCO4)nc2)cc1	TEAD-YAP inh 70.4
Fc1ccccc1Nc1nc(NCc2ccco2)c2ccccc2n1	none
CC1=C(C(=O)OC(C)C)C(c2cccc(Cl)c2Cl)C2=C(CCCC2=O)N1 (stereo not given)	none
COc1ccc(-n2[nH]c(C)c(N=O)c2=O)cc1	TEAD-YAP inh 39
CC(C)CC[n+]1ccccc1/C=C/c1ccc(N(C)C)cc1	TEAD-YAP inh 91

Assay outcomes from PubChem.
